The sample as a whole holds a higher share of hits than the screen did.
CBX7 inh – CBX7 inhibition, primary AlphaScreen | AID 1224903 | AlphaScreen His6-CBX7 / biotin-H3K27me3 peptide binding; hits give low values | 66,000 tested, 1.1% active | normalised signal (fraction of DMSO) (concentration not given with the values); in the data active = normalised signal below about 0.5
Target sequence (O95931 whole entry, looked up): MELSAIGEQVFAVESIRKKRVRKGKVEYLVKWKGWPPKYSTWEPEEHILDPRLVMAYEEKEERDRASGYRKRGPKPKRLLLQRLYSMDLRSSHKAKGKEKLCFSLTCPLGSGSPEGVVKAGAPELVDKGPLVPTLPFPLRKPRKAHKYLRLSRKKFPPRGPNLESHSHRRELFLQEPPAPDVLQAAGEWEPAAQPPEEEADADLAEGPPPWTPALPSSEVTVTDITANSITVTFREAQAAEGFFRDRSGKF
Each line names hits and unclear results; the compound was inactive in the other large screens; ! = not active in a repeat.

Cc1ccc2nc(-c3ccncc3)c(Nc3ccccc3C)n2c1	none
COc1cccc(-c2nc(-c3ccccc3)c(-c3cc([N+](=O)[O-])ccc3C)[nH]2)c1	CBX7 inh 0.47
CC(NC(=O)C(=O)NCc1ccc2c(c1)OCO2)C(c1cccs1)N1CCN(C)CC1 (centres undefined)	none
Cc1nc2sccn2c1-c1csc(Nc2ccccc2)n1	none
Cc1ccccc1OCC(=O)Nc1c(C(=O)c2ccccc2)oc2ccccc12	none
CCOc1ccc(Sc2cc(C(=O)NCCC(C)C)c3ccccc3n2)cc1	none
CCN(CCCNC(=O)CCc1nc(-c2ccc(OC)cc2)no1)c1cccc(C)c1	CBX7 inh 0.415
O=C(Nc1nc(SCc2ccccc2Cl)ns1)c1ncn[nH]1	CBX7 inh 0.0529
CCCCCCCNC(=O)COc1ccc2c(c1)C(=O)CC(C)(C)O2	none
O=C1CN(C(=O)COc2ccccc2)C(c2ccccc2)c2cc(F)ccc2N1 (centres undefined)	none
Cn1nc(-c2ccc(Cl)cc2)c2cc(C(=O)NCc3ccc(F)cc3)sc21	none
COCCN(CCOC)S(=O)(=O)c1ccc(C(=O)Nc2nc(-c3ccccc3)c(C(C)=O)s2)cc1	none
CCCCOc1ccc(-c2nc3c(C(=O)OC)c[nH]n3c2NC2CCCCC2)cc1	CBX7 inh 0.19
CCOC(=O)CNC(=O)c1cc(-c2cccs2)nc2ccccc12	none
O=C1C[C@@H](c2ccccc2)[C@@H](c2ccccc2)CN1	none
Cc1ccc(C)c(N2CC(c3nc4ccccc4n3CCOc3ccccc3)CC2=O)c1 (centres undefined)	none
CN(C)c1ccc(Nc2nc(-c3ccccc3)cs2)cc1	CBX7 inh 0.337
CCCN1CCN(C(=O)C2CCCN(c3nc4ccc(OCC)cc4s3)C2)CC1 (centres undefined)	CBX7 inh 0.29
COc1cc(-c2nc(-c3cccs3)c(-c3cccs3)[nH]2)ccc1O	CBX7 inh 0.44
COc1ccccc1CNc1nc(-c2ccccc2F)nc2ccccc12	CBX7 inh 0.323
COc1cc2c(cc1OC)C(C(=O)Nc1ccc(C)cc1Cl)C(c1ccccc1F)N(C)C2=O (centres undefined)	none
Cc1ccc(C)c(N2CCN(c3cc(C)nc4c(-c5ccccc5)c(C)nn34)CC2)c1	none
CCN(CCCNC(=O)c1ccc2c(c1)NC(=O)CS2)c1cccc(C)c1	none
CCc1ccc(-c2nc(CN3CCCC(C(=O)NCc4ccc(Cl)cc4)C3)c(C)o2)cc1 (centres undefined)	none
Fc1ccccc1COc1ccc(-c2nnn(Cc3ccc(Cl)cc3)n2)cc1	none
COc1ccc(-c2nc(CN3CCCC(C(=O)NC4CCCCC4C)C3)c(C)o2)cc1 (centres undefined)	none
CC(=O)Nc1ccc(S(=O)(=O)Nc2cccc3cccnc23)cc1	CBX7 inh 0.0448
CCn1cnc2cc(NCc3ccc(Cl)cc3Cl)ccc21	none
O=C1c2ccccc2C(Nc2cccnc2)N1c1cccnc1 (centres undefined)	CBX7 inh 0.069
Cc1ccc(Nc2c(-c3ccc(N4CCOCC4)cc3)nc3cc(C)ccn23)cc1	none
Cc1ccc(OCCN2CCN(c3ncnc4scc(-c5ccccc5)c34)CC2)cc1	none
CCOC(=O)c1c(NC(=O)c2ccc(C)cc2)sc2c1CCC(CC)C2 (centres undefined)	none
Cc1ccc(N2CC(c3nc4ccccc4n3CC(C)C)CC2=O)c(C)c1 (centres undefined)	none
Cc1ccc2cc(CCNC(=O)CCc3ccccc3)c(=O)[nH]c2c1	none
COc1ccc(C(=O)Nc2ccc3nc(N4CCN(C)CC4)cc(C)c3c2)cc1OC	none
COc1ccc(OC)c(NC2c3ccccc3C(=O)N2c2ccc(Cl)cc2)c1 (centres undefined)	none
O=C1c2ccccc2C(Nc2cccc(C(F)(F)F)c2)N1c1ccc(Cl)cn1 (centres undefined)	none
Cc1ccc(-c2noc(CCC(=O)NC(C)CCc3ccccc3)n2)cc1 (centres undefined)	none
COc1ccc(OC)c(NC(=O)c2c(NCc3cccs3)sc3c2CCCCC3)c1	CBX7 inh 0.43
Cc1ccc(CN2C(=O)c3ccccc3Sc3ccc(C(=O)NC4CCCC(C)C4C)cc32)cc1 (centres undefined)	none
O=C(O)CCc1ccc(-c2ccccc2)n1-c1cccc(C(F)(F)F)c1	none
CC(C)CC(=O)NC(c1ccccc1)c1ccc2cccnc2c1O (centres undefined)	CBX7 inh 0.0438
O=C(Nc1nc(-c2ccc(Cl)cc2)cs1)c1ccc2c(c1)OCO2	none
CCc1nc2ccccc2c(NC(=O)CN2CCN(C)CC2)c1C	CBX7 inh 0.053
CC(C)n1cnc2cc(NCc3nc4ccccc4n3C)ccc21	none
COC(=O)c1c[nH]n2c(NC3CCCCCC3)c(-c3cccc(C)c3)nc12	CBX7 inh 0.44
COC(=O)c1ccc(NS(=O)(=O)c2ccc3c(c2)CCN3C(C)=O)cc1	none
CCN(CC)CCCNC(=O)c1cc(Nc2ccc(C(C)C)cc2)nc2ccccc12	none
COc1ccc(NC(=O)c2c(NCc3sccc3C)sc3c2CCCCC3)c(OC)c1	none
COc1ccc(NC2c3ccccc3C(=O)N2c2ccc(C)cn2)cc1OC (centres undefined)	none
O=C(Nc1ccc(Cl)cc1)Nc1ccc(Nc2ccccc2)cc1	none
COc1ccc(-c2noc(CCC(=O)NCCN(C)C)n2)cc1	none
O=C(CCc1nc2sc3c(c2c(=O)[nH]1)CCCC3)NCc1ccccn1	CBX7 inh 0.34
O=C(CCc1ccccc1)Nc1c2c(nn1-c1ccc(F)cc1)CSC2	none
COc1ccc(CN2CC(C(=O)NC3CCCC3)CC2=O)cc1 (centres undefined)	none
Cc1cccc2nc(-c3ccc(N(C)C)cc3)c(Nc3ccc4c(c3)OCO4)n12	none
CCOc1ccc(-c2nc3c(C(=O)OC)c[nH]n3c2NC2CCCCC2)cc1OC	none
COc1ccccc1NC(=O)C(=O)NCCc1c[nH]c2ccccc12	none
COc1ccc(CN(C(=O)c2cccc(Cl)c2)C2CCS(=O)(=O)C2)cc1 (centres undefined)	none
Fc1ccc(-c2csc(Nc3ccc4c(c3)OCO4)n2)cc1	CBX7 inh 0.385!
COc1cc(-c2nc(-c3ccccc3)c(-c3ccccc3)[nH]2)ccc1O	none
CCN(C(=O)Cn1c(SCc2cccc(F)c2)nc2ccncc21)c1cccc(C)c1	none
CCOc1ccc2nc(NC(=O)c3ccc(S(=O)(=O)N(CC)CC)cc3)sc2c1	none
COc1ccc(CC(=O)NCCc2cc3ccc(C)c(C)c3[nH]c2=O)cc1	none
CCOC(=O)c1c(NC(=O)c2ccc(F)cc2)sc2c1CC(C)CC2 (centres undefined)	none
O=C(Nc1ccccc1C(F)(F)F)C1CC(c2ccc(F)cc2)=NO1 (centres undefined)	none
COc1ccc(CCNc2nc(C)nc3sc(C)c(C)c23)cc1OC	none
CCN1CCN(C(c2cccs2)C(C)NC(=O)CC(C)C)CC1 (centres undefined)	none
Cc1ccc(OCCn2cnc3cc(C)c(C)cc32)cc1	none
CCOc1ccc(NC(=O)c2cnc3sccn3c2=O)cc1	none
O=C1CN(C(=O)COc2ccccc2)C(c2ccccc2)c2cc(Cl)ccc2N1 (centres undefined)	none
CCOc1ccc(-n2c(Cc3cc(=O)[nH]c(=O)[nH]3)nnc2SCc2ccccc2C)cc1	none
Cn1c2ccccc2c2c(C(=O)NCCCN3CCCC3=O)cn(C3CCCC3)c(=O)c21	none
COc1ccc(Nc2c(-c3ccc(C)cc3)nc3sccn23)cc1OC	none
CC(NC(=O)C1CCN(S(=O)(=O)c2cccc3cccnc23)CC1)c1ccccc1 (centres undefined)	none
COc1ccc(Br)c(C(=O)N2CCNc3ccccc3C2)c1	none
